Data taken from paper PMC4242493, “Sequence specificity incompletely defines the genome-wide occupancy of Myc”.
The full ranking holds about 33,000 sequences; the median of “normalized occupancy” is about 0.075, and the highest 2% start at about 0.095. What follows is part of a selection rich in the highest values, with near analogues and random picks from the rest.

Target: MaxL homodimer (Homo sapiens, UniProt P61244 1-160)
Assay: universal protein-binding microarray (PBM); PBS-based mixture, 10 nM His-tagged protein dimer, 2% milk, 200 ng/uL BSA, 50 ng/uL salmon testes DNA, 0.02% TX-100; detection with Alexa 488 anti-His antibody;; high values mean tight binding
Details: protein: recombinant; tags: C-terminal His-tag (pET21a); chain copies: 2; dsDNA, one strand shown
In short: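 His-tagged protein dimer at 10 nM was bound to Agilent 4 x 44 K 'all 10-mer' universal arrays and detected with 10 ng/μL fluorophore-conjugated anti-His antibody on a GenePix 4400A, giving an intensity per 8-mer. Binding occupancy normalises each intensity to the top-ranked one.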

Sequence of MaxL homodimer (P61244 whole entry): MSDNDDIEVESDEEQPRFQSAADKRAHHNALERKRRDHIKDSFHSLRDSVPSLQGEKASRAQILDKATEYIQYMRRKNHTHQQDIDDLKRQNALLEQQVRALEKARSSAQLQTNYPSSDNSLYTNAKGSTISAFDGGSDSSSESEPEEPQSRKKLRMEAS

Row | Sequence | binding signal [normalized occupancy]
1 | CACATTTA | 0.0961
2 | CAGGTGAC | 0.0878
3 | ACACGCTA | 0.0915
4 | AGGCACAT | 0.098
5 | AGAGTGGG | 0.0749
6 | CATGCACC | 0.0986
7 | AGCAATTC | 0.0722
8 | ATCATGCC | 0.0958
9 | AAGGACAC | 0.0757
10 | CGCACGAA | 0.0816
11 | GGCTTCCA | 0.0728
12 | ATACATGG | 0.0876
13 | CGTGGGAA | 0.089
14 | TACCTTAA | 0.072
15 | CCCTCGAA | 0.0795
16 | CGTGGTAA | 0.096
17 | ACACGTGG | 0.852
18 | AAGGTGCG | 0.077
19 | AACGTCCG | 0.0721
20 | AGACATGA | 0.0878
21 | AAATAGCA | 0.0843
22 | GTTTAGAA | 0.0757

Row | Sequence | binding signal [normalized occupancy]
23 | AGTCATGA | 0.0829
24 | GGGTGGGA | 0.085
25 | AATGTGAC | 0.0908
26 | GCGTGTCC | 0.0957
27 | CGACATGA | 0.0858
28 | ACGTCTAA | 0.0724
29 | GGCGTGGA | 0.0968
30 | CATGGTAA | 0.0939
31 | CACTTCGC | 0.0739
32 | CCCCCGCG | 0.0757
33 | CCCGTGAA | 0.0812
34 | AGCGCATA | 0.0757
35 | GTTGAAGA | 0.082
36 | ACATGTGG | 0.209
37 | ACGTGTAT | 0.117
38 | CGCCCATC | 0.0733
39 | AACGTGAT | 0.11
40 | AGCTATAA | 0.0785
41 | CTGCACAA | 0.0745
42 | GGCCAACC | 0.0741
43 | CACCTGTC | 0.0839
44 | AAGCATGC | 0.118

Row | Sequence | binding signal [normalized occupancy]
45 | CCGTGACA | 0.0807
46 | ACACTGAC | 0.0742
47 | ATTACCTA | 0.0784
48 | AGAACGTA | 0.0742
49 | CAGGCATC | 0.0725
50 | AAACCCAA | 0.0746
51 | ACTGAATC | 0.0726
52 | GGTCTTGA | 0.0779
53 | CGTGCGCC | 0.0922
54 | CGCGTGGC | 0.154
55 | CGCACAAA | 0.0718
56 | AGGTGCAC | 0.0767
57 | ATCGTGCC | 0.08
58 | AGCGTGGG | 0.113
59 | GATGTTGC | 0.0781
60 | TCGTGGCA | 0.0869
61 | AACCACAT | 0.0973
62 | CCGAACAA | 0.0756
63 | AAGGCATA | 0.0742
64 | CATGTGTA | 0.131
65 | ACCGTGGG | 0.0732
66 | CAGACCCC | 0.085

Row | Sequence | binding signal [normalized occupancy]
67 | ACCCACGA | 0.0913
68 | ACGTGTAA | 0.1
69 | ATCACATC | 0.0862
70 | CAAATGGG | 0.0805
71 | ACGCACGG | 0.0828
72 | CAGCACGC | 0.0982
73 | ACGTGTCA | 0.0923
74 | CTGGACGA | 0.0734
75 | CTATGCTC | 0.0822
76 | ATCTATTG | 0.078
77 | AGTCACAG | 0.0732
78 | GCACGCCC | 0.0848
79 | ATTTACGC | 0.0786
80 | GAGTCAGC | 0.0763
81 | AACATGTG | 0.184
82 | CGCACGCA | 0.0894
83 | AACGCGAG | 0.0764
84 | GACGACGA | 0.0747
85 | CGATTTCA | 0.072
86 | GCGTGGAA | 0.106
87 | ATAACGCC | 0.0792
